# Screens as filed in PubChem.
# The list is not random: actives were taken first. Their share in the collection is about 3.5%.
# MITF inh = MITF inhibitors, primary screen, biochemical, AlphaScreen, human; Microphthalmia-associated transcription factor (Homo sapiens), O75030; AlphaScreen MITF homodimerization, bead proximity signal; inhibition, % at 2.6 µM; 650,000 tested, 0.91% active; AID 1259374, 2018; in the data active = inhibition above about 50%;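 note: 0% = vehicle wells with protein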
# FBW7 activator = FBW7 E3 ligase activators, primary screen, biochemical, AlphaScreen, human; F-box/WD repeat-containing protein 7 (Homo sapiens), Q969H0; AlphaScreen FBW7–phospho-cyclin E peptide binding, activator screen; normalized activity (activation), % at 26.1 µM; 650,000 tested, 0.13% active; in the data active = normalized activity above about 1.9%;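 note: purified mutant Fbw7 with reduced substrate affinity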
# Target sequence (Q969H0 whole entry, looked up): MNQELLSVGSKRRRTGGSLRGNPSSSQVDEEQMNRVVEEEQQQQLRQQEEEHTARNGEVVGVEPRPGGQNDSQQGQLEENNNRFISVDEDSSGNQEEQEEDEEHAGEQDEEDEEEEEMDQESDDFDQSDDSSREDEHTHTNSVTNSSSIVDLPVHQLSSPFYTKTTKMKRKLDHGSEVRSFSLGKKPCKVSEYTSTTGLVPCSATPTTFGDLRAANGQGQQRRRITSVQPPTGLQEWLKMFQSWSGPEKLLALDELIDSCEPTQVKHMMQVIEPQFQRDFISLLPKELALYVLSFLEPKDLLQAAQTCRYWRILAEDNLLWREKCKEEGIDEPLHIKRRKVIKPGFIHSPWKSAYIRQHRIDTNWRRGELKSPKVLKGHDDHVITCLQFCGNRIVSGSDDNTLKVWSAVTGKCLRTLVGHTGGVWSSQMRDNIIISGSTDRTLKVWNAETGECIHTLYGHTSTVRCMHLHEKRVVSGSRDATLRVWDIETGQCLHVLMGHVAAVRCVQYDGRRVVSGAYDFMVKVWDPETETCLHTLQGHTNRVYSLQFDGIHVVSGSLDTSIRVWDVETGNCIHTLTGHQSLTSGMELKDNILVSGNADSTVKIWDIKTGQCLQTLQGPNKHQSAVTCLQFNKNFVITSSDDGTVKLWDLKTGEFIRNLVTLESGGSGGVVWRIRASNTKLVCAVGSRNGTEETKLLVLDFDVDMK
# GPR151 activ = activators of human GPR151, primary screen, cell-based, PathHunter beta-arrestin, luminescence; G-protein coupled receptor 151 (Homo sapiens), Q8TDV0; PathHunter beta-arrestin GPR151 cells; activation, % at 11.2 µM; 650,000 tested, 1% active; in the data active = activation above about 4.9%;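 note: 0% = median of compound wells and 100% = cells with positive control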
# TEAD-YAP block = TEAD-YAP interaction inhibition, primary screen, TEAD-YAP interaction inhibitor project, luminescence, HEK-TIYL cells; TEAD-Gal4/YAP UAS-luciferase luminescence; inhibition, % at 9.12 µM; 640,000 tested, 1.4% active; in the data active = inhibition above about 32%;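 note: 0% = median of test compound wells and 100% = reference inhibitor wells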
# MITF confirm = MITF inhibitors, retest of hits, confirmation, biochemical, AlphaScreen, triplicate. shares compounds with MITF inh. AlphaScreen MITF homodimerization, biotin/His-MITF beads. inhibition, % at 2.6 µM. 4,700 tested, 16% active. AID 1259372, 2018;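 active = inhibition above a cutoff derived from the DMSO control wells, cut at about 28% in these data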;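 note: 0% = MITF dimer wells with DMSO only; inhibitors lower the bead chemiluminescence by keeping MITF from dimerizing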
# AlphaScreen DR = AlphaScreen optical interference compounds, dose response, counter-screen, biochemical, HTS; 480 tested, 6% active; IC50, µM; AlphaScreen optical interference counterscreen, cell-free; shares compounds with MITF inh; call rule not given here
# AS interf ctr = AlphaScreen optical interference compounds, counter-screen for MITF inhibitor project, biochemical, triplicate; 4,700 tested, 7.6% active; shares compounds with MITF inh; LysRS AlphaScreen counterscreen, signal interference; inhibition, % at 2.6 µM;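 active = inhibition above a cutoff derived from the DMSO control wells, cut at about 30% in these data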
# * marks the source's active call; other numbers are inactive results; nt = no result shown.
SMILES,MITF inh,FBW7 activator,GPR151 activ,TEAD-YAP block,MITF confirm,AS interf ctr,others
OCCNc1cc(Nc2ccccc2)ncn1,-3,0,0,-19,nt,nt,
COc1ccc(-c2csc3ncnc(NCCN4CCOCC4)c23)cc1,82*,0,-2,13,16,18,
C1=CC2CC1CC2CN1CCN(Cc2ccncc2)CC1 (centres undefined),79*,1,1,-1,-5,14,
CCN1CCSc2ccc(C(=O)NCCOC)cc21,2,0,0,-8,nt,nt,
CN(C)C=Nc1cc2c(cc1[N+](=O)[O-])OCCO2,51*,0,1,-7,9,7,
C=CCNC(=O)/C(C#N)=C/C=C/c1ccccc1,-4,0,-1,-7,nt,nt,
CCC(C)NCCOCCOc1ccc(C)cc1Cl (centres undefined),77*,0,1,-6,5,19,
CC(=O)c1cccc(OCC(O)CNCc2cccc(C(F)(F)F)c2)c1 (centres undefined),57*,0,-1,5,-4,8,
Cc1nn(-c2ccccn2)c2c1C(=O)/C(=C\Nc1ccc([N+](=O)[O-])cc1)CC2,2,0,0,-5,nt,nt,
CCOc1cc(CN2CCN(CC3CC=CCC3)CC2)ccc1OC (centres undefined),70*,0,0,-2,-7,-1,
Cc1onc(-c2ccccc2Cl)c1C(=O)Nc1ncc([N+](=O)[O-])s1,7,0,0,0,nt,nt,
CCc1cc(CC)c2c(=O)c3ccccc3sc2c1,8,0,-1,3,nt,nt,
COc1ccc(CCNC(=O)CN2CCN(Cc3nc(-c4ccco4)cs3)CC2)cc1OC,70*,-1,0,8,28*,12,AlphaScreen DR=>6.5
O=S(=O)(c1ccccc1)N1CCN(Cc2ccccc2)CC1,12,0,0,3,nt,nt,
COc1ccccc1C(=O)N(Cc1nc(-c2ccccc2)no1)C(C)C,16,1,-1,0,nt,nt,
Cc1[nH][nH]c(=O)c1C(c1ccccc1OCc1ccc(Br)cc1)c1c(C)[nH][nH]c1=O,66*,-1,0,-11,46*,7,
COc1ccc(CN2CCN(Cc3ccncc3)CC2)cc1OCc1ccccc1,63*,0,1,1,-6,-1,
CC(C)Cn1c(=O)c(C(=O)Nc2ccc(Br)cc2)c(O)c2ccccc21,-18,0,-1,-1,nt,nt,
Cc1nc2sccn2c1-c1csc(Nc2ccc(O)cc2)n1,-16,0,0,18,nt,nt,
COc1ccc(C(CNCC(O)COCC2=CCC3CC2C3(C)C)N(C)C)cc1 (centres undefined),73*,0,-3,4,26,31*,
O=S(=O)(NCc1ccsc1)c1ccc(F)c(Cl)c1,62*,0,-1,6,-8,0,
O=[N+]([O-])c1ccc(CN2CCN(c3ccc(Cl)cc3)CC2)o1,59*,1,4,7,16,12,
Cc1ccsc1CN1CCc2c(nc(N3CCCCC3C)[nH]c2=O)C1 (centres undefined),11,0,0,5,nt,nt,
Cc1cccc(OCCCCNCCO)c1C,-8,0,-1,13,nt,nt,
c1ccc(CCCN2CCN(C3C4CC5CC(C4)CC3C5)CC2)cc1 (centres undefined),70*,0,-1,4,2,7,
SMILES,MITF inh,FBW7 activator,GPR151 activ,TEAD-YAP block,MITF confirm,AS interf ctr,others
CC(C)=CC(=O)Nc1nnc(Cc2ccccc2)s1,84*,0,-1,-3,11,14,
O=[N+]([O-])c1ccc(CN2CCN(Cc3ccncc3)CC2)cc1,65*,0,-1,7,10,15,
O=C(O)c1cc([N+](=O)[O-])cc2c1-c1c(cc([N+](=O)[O-])cc1[N+](=O)[O-])/C2=C/c1ccco1,62*,-2,0,3,68*,22,AlphaScreen DR=>6.5
O=C1c2c(O)cc(O)cc2O[C@H](c2ccc(O)c(O)c2)[C@H]1O,0,0,1,-13,nt,nt,
CC1=CC(C)(C)NC(=S)N1c1ccc(Cl)cc1,15,0,1,6,nt,nt,
Cc1ccc(OCCN2CCCC(C)C2)c([N+](=O)[O-])c1 (centres undefined),58*,0,-1,8,13,12,
